± gives the standard deviation of the averaged measurements.
Each compound was assayed on Serratia marcescens K904 PosmB-luxCDABE reporter (pMQ747) (assay: PosmB-lux reporter fold induction (RLU/OD600 relative to no-compound control), highest over Biolog concentrations; higher = stronger reporter activation). Conditions: Biolog plate: PM17; well positions: C1-4; ΔrcsB mutant CMS5177; 4 h.
Procedure: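 Serratia marcescens K904 (wild type) or its isogenic ΔrcsB mutant, carrying the Rcs-dependent PosmB-luxCDABE reporter plasmid pMQ747, was grown in LB at OD600 0.1 in Biolog Phenotype MicroArray plates PM11-20 for 4 h at 30-32°C. Each compound is present at 3-4 proprietary concentrations (not stated); per the Fig. S1 legend the value given is the highest fold over those wells. Three independent trials.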

Row | SMILES | PosmB-lux reporter fold induction
1 | Nc1ccncc1 [4-aminopyridine] | 1.95 ± 1.4

Same assay, conditions: Biolog plate: PM17; well positions: D5-8; ΔrcsB mutant CMS5177; 4 h

Row | SMILES | PosmB-lux reporter fold induction
2 | Nc1ncn[nH]1 [3-amino-1,2,4-triazole] | 5.84 ± 4.5
